Measured values: PubChem BioAssay (NCI)
Compounds without any hit were thinned out: in the full panel of roughly 83,000, 20% have a hit.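 Step 1: grow cells in 96-well plates. Step 2: add test compound at a single concentration. Step 3: incubate 48 h. Step 4: record percent growth.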 Unmarked numbers belong to inactive results. Active and inactive are the calls of the source. Rule for the calls: active = growth percent below 10; inactive = the rest.

Legend:
Assay in all cases: NCI-60 one-dose screen, 48 h (100 = growth as untreated, 0 = no growth, -100 = all killed)
Conditions in all cases: 10 µM
[1] = tested on: HOP-92 NSCLC
[2] = tested on: RXF 393 renal
[3] = tested on: SNB-75 CNS
[4] = tested on: SK-MEL-5 melanoma
[5] = tested on: UACC-62 melanoma
[6] = tested on: CCRF-CEM leukemia
[7] = tested on: OVCAR-4 ovarian
[8] = tested on: SK-OV-3 ovarian
[9] = tested on: T-47D breast
[10] = tested on: MCF7 breast
[11] = tested on: HCT-116 colon
[12] = tested on: HCC-2998 colon
[13] = tested on: KM12 colon
[14] = tested on: COLO 205 colon
[15] = tested on: SN12C renal
[16] = tested on: NCI/ADR-RES ovarian
[17] = tested on: SK-MEL-2 melanoma
[18] = tested on: IGROV1 ovarian

SMILES: O=C(c1ccccc1)c1ccc2nc(-c3ccccc3Br)[nH]c2c1
- growth [1]: -90.6% (active)
- growth [2]: -90.4% (active)
- growth [3]: -41.9% (active)
- growth [4]: -97.6% (active)
- growth [5]: -47.5% (active)
- growth [6]: -9.65% (active)
- growth [7]: -54.8% (active)
- growth [8]: 24%
- growth [9]: -59.3% (active)
- growth [10]: -6.39% (active)
- growth [11]: -38.8% (active)
- growth [12]: -96.3% (active)
- growth [13]: -44.2% (active)

SMILES: O=C(CN1CCN(c2ncnc3c2cnn3-c2ccccc2)CC1)Nc1ccc(Cl)cc1
- growth [1]: 69.8%
- growth [14]: 56.7%
- growth [2]: 74.4%
- growth [4]: 0.35% (active)
- growth [5]: 45.3%
- growth [15]: 46.6%
- growth [6]: 51.9%
- growth [7]: 44.5%
- growth [16]: 48%
- growth [9]: 26.7%
- growth [10]: 27.6%
- growth [11]: 51.8%
- growth [12]: 55.8%
- growth [13]: 53.1%

SMILES: CC1(C)CC[C@]2(C(=O)O)CC[C@]3(C)C(=CCC4[C@@]5(C)C[C@@H](O)[C@@H]6OC(c7cccc(F)c7)OC[C@@]6(C)C5CC[C@]43C)C2C1 (some centres undefined)
- growth [1]: 41.9%
- growth [2]: 67.2%
- growth [4]: 45.9%
- growth [17]: 51.1%
- growth [15]: 28.2%
- growth [6]: 32%
- growth [7]: 54.6%
- growth [18]: 75.4%
- growth [9]: 38.9%
- growth [10]: 21.5%
- growth [11]: 9.3% (active)
- growth [12]: 37.5%
- growth [13]: 21.3%

SMILES: COc1ccc(-n2c(SCC(=O)NNS(=O)(=O)c3ccccc3)nc3ccc(Cl)cc3c2=O)cc1
- growth [1]: 101%
- growth [14]: 120%
- growth [2]: 100%
- growth [4]: 98.9%
- growth [17]: 100%
- growth [15]: 94.1%
- growth [6]: 108%
- growth [7]: 98.2%
- growth [8]: 66.1%
- growth [9]: 94.8%
- growth [10]: 83.2%
- growth [11]: 95.6%
- growth [12]: 118%
- growth [13]: 102%
